Assay outcomes: PubChem, several laboratories
In the library only some 2.5% were active in any assay of this set; here they are far more common.
Mcl1-Bid inh: disrupts binding of human Mcl-1 to Bid peptide; Q07820; TR-FRET Mcl-1/Bid-Dy647 peptide binding, 1536-well; inhibition, % at 21.7 µM; 0.97% of 220,000 active; AID 1021;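 active means compounds that cut the binding signal by more than half at the single screening dose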;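 further: His-tagged Mcl-1 with europium anti-His antibody binding Bid BH3 peptide; 0% = Mcl-1 plus peptide wells and 100% = peptide-only wells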
Target sequence (Q07820 whole entry, looked up): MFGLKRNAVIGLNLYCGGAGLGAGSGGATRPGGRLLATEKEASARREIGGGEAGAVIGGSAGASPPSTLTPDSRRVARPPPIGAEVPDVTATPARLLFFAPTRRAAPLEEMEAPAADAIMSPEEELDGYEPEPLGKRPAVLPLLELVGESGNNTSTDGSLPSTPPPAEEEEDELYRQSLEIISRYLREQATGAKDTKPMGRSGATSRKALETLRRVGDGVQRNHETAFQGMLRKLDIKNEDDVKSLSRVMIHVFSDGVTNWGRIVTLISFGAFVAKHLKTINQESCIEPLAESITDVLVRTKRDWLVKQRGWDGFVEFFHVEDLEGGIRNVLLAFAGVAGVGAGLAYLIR
Mcl1-Noxa inh: disrupts binding of human Mcl-1 to Noxa peptide; Q07820; TR-FRET Mcl-1/Noxa peptide binding, 2 h; inhibition, % at 21.7 µM; 1.5% of 220,000 active; AID 1022;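 active means compounds that cut the protein-peptide binding signal by more than 50% relative to plate controls in a single-dose test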;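 further: His-tagged Mcl-1 with rhodamine Noxa BH3 peptide and terbium anti-His antibody; 0% = Mcl-1 plus Noxa peptide wells and 100% = peptide-only wells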
Bim-Mcl-1: inhibitors of Bim-Mcl-1 interaction, human. Q07820. Bead-based flow cytometry, Bim peptide-Mcl-1 binding. inhibition, % at 10 µM. 0.1% of 190,000 active; in the data active means inhibition above about 40%;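 further: 0% = no compound tracer wells and 100% = peptide blocker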
14-3-3 Bad PPI: disrupts binding of bovine 14-3-3 zeta to phospho-Bad peptide; inhibition, % at 21.7 µM; TR-FRET 14-3-3zeta/Dy647-pBad peptide displacement, 1 h; 0.71% of 220,000 active; P63103;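 active means inhibition above about 70%, limit read from the data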;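 further: 0% = full 14-3-3 plus peptide FRET controls and 100% = background without 14-3-3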
Target sequence (P63103 whole entry, looked up): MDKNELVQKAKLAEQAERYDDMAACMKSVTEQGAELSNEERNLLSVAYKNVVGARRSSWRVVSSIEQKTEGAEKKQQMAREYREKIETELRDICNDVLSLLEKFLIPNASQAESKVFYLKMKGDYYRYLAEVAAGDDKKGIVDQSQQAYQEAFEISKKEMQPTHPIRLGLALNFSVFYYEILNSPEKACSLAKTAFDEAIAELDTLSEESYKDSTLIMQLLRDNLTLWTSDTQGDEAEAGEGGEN
MCL1-BIM inh: disrupts human MCL1 binding to BIM-BH3 peptide | 0.68% of 320,000 active | AID 2057 | GST-MCL1 / FITC-Bim-BH3 fluorescence polarization | inhibition, % at 10.9 µM | Q07820;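 active means inhibition above the mean inhibition of all tested compounds plus 3 SD, set per campaign, cut at about 40% in these data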;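 further: 0% = DMSO wells and 100% = unlabeled Bim-BH3 peptide control; higher means more loss of mP so more displacement of Bim peptide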
Bcl-xL conf: Bcl-xL (human) inhibition, MCL1 counter-screen confirmation; inhibition, % at 10.9 µM; shares compounds with MCL1-BIM inh; GST-Bcl-xL / FITC-Bim BH3 peptide FP binding; 54% of 1,700 active;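 active means inhibition above a cutoff equal to the mean inhibition of all tested compounds plus 3 SD, cut at about 30% in these data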;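 further: 0% = DMSO wells and 100% = unlabeled Bim BH3 control peptide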
MCL1 inh confirm: confirmation of human MCL1 and BIM-BH3 interaction inhibitors; GST-MCL1 / FITC-Bim-BH3 fluorescence polarization; inhibition, % at 10.9 µM; shares compounds with MCL1-BIM inh; 61% of 1,700 active;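 active means inhibition above the average of all tested compounds plus 3 SD, cut at about 40% in these data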;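 further: 0% = DMSO wells and 100% = unlabeled Bim-BH3 control peptide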
An asterisk follows results filed as active; · = no result shown; + = active, no number.

SMILES	Mcl1-Bid inh	Mcl1-Noxa inh	Bim-Mcl-1	14-3-3 Bad PPI	MCL1-BIM inh	Bcl-xL conf	MCL1 inh confirm
Cc1ccc2nc(SC(C(=O)c3ccccc3)c3ccccc3)nc(C)c2c1 (configuration not stated)	-4	-15	-1	2	4	·	·
O=C(CCN1C(=O)/C(=C/c2ccccc2)SC1=S)NC1CCS(=O)(=O)C1 (configuration not stated)	·	·	·	·	2	·	·
Nc1ccc2c(c1)C/C(=C/c1ccco1)C2=O	-83	37	-3	-6	105*	97*	106*
C=CC(=O)NCC1OCCc2ccccc21 (configuration not stated)	-29	-5	-3	-10	-4	·	·
O=C(N/N=C/c1ccc(-c2ccccc2C(=O)O)o1)c1cccs1	0	79*	2	16	71*	40*	73*
O=C(O)c1ccc2c(c1)C(=O)/C(=C\c1ccco1)C2=O	-49	66*	3	-2	64*	25	26
CCc1cccc(C)c1NC(=S)NCc1ccccc1	-10	0	-4	-9	3	·	·
Oc1ccc(/C=N/NC(=S)Nc2cccnc2)c(O)c1	-87	-5	-9	1	17	·	·
Cc1cccc(N=C2NC(=O)S/C2=C\c2ccco2)c1	4	35	0	-3	42*	28	33
CC1=CC(=O)c2c(O)ccc(O)c2C1=O	99*	96*	23	91*	138*	102*	142*
Fc1cccc(F)c1/C=N/NC(=S)Nc1cccnc1	-11	18	1	-9	7	·	·
Cc1cccn2c(=O)c(C=C(C#N)C#N)c(N3CCN(C)CC3)nc12	·	·	·	·	53*	12	18
O=C(O)CSc1nnc(-c2ccncc2)n1-c1ccc(Cl)cc1	-20	1	0	1	-2	·	·
Cc1cc(SCC(=O)N/N=C/c2ccc(O)c(O)c2O)c(C)cc1Br	18	84*	-2	2	51*	7	34
COc1cc(/C=C2/SC(=S)N(Cc3ccccc3)C2=O)ccc1OCC(=O)O	·	·	·	·	1	·	·
CC(C)(C)c1cc[n+](-c2[nH]c(=O)sc2/C=N/N=C(\[O-])c2cccnc2)cc1	·	·	·	·	-1	·	·
O=C(O)c1cc(O)c2c(c1)C(=O)c1cc(O)cc(O)c1C2=O	7	62*	1	58	41*	21	34
COc1ccc(S(=O)(=O)N(C)CC(=O)N2CCOCC2)cc1	-9	11	-1	1	4	·	·
Cc1c(NC(=O)C(C)OC(=O)c2cc(-c3cccc4ccccc34)nc3ccccc23)c(=O)n(-c2ccccc2)n1C (configuration not stated)	1	13	-3	-14	86*	26	30
COc1ccc(/C=C/C(=O)NC(=S)Nc2ccc(S(=O)(=O)Nc3cc(OC)ncn3)cc2)cc1	-61	31	0	-10	·	·	·
COc1cc(NC(C)C(=O)N2CC(C)OC(C)C2)cc(OC)c1 (configuration not stated)	1	25	6	-5	82*	16	15
C1=C(c2ccc(-c3ccccc3)cc2)Nc2ncnn2C1c1ccco1 (configuration not stated)	-56	20	-1	-6	·	·	·
CN(C)CC(C)(C)CNC(=O)C1CCN(CCCc2ccccc2)CC1	·	·	·	·	3	·	·
Cc1cc(C)n(CC(=O)NCCC2=CCCCC2)n1	·	·	·	·	3	·	·
CC(NC(=O)c1ccc2nc[nH]c2c1)c1ccccc1 (configuration not stated)	-6	10	0	-2	9	·	·
SMILES	Mcl1-Bid inh	Mcl1-Noxa inh	Bim-Mcl-1	14-3-3 Bad PPI	MCL1-BIM inh	Bcl-xL conf	MCL1 inh confirm
CC1CC(=O)c2c(cc3c(-c4c(O)cc(O)c5c(O)c6c(cc45)OC(C)CC6=O)c(O)cc(O)c3c2O)O1 (configuration not stated)	47	93*	0	6	76*	25	23
Cc1c(Br)c(O)c(Br)c2sc(=O)oc12	-11	51*	·	10	79*	20	49*
C=CCOc1ccc(C2C(C(=O)c3cccs3)=C(O)C(=O)N2c2nnc(C)s2)cc1 (configuration not stated)	·	·	·	·	100*	90*	115*
O=C1SC(SCc2ccccc2)=N/C1=C\c1ccc(C(=O)O)cc1	-4	39	-3	-7	3	·	·
C/C(CC(=O)Nc1ccc2c(c1)OCCO2)=N\NC(=O)c1ccc([N+](=O)[O-])cc1Cl	·	·	·	·	-8	·	·
CCOC(=O)Cc1csc(NC(=O)c2ccc(Br)o2)n1	-22	0	-1	3	7	·	·
Cc1ccc(SCCNC(=O)/C=C/c2ccc(Cl)cc2)cc1	-31	0	-1	-16	54*	24	34
Cc1cc(-c2n[nH]c(=S)n2/N=C/c2ccc(Cl)c([N+](=O)[O-])c2)n[nH]1	-96	12	-12	9	-17	·	·
CSCC(C)N1CCC(Oc2cccc(C(=O)NCc3ccccn3)c2)CC1 (configuration not stated)	·	·	·	·	56*	56*	70*
COc1ccccc1N1CCN(C(=O)Nc2ccc([N+](=O)[O-])cc2)CC1	-11	8	4	-5	-2	·	·
COC(=O)[C@@H]1[C@H]2C[C@H]3c4[nH]c5ccccc5c4CCN3C[C@@H]2CC[C@@H]1O	·	·	·	·	0	·	·
COc1ccc(C2C(C(=O)N3CCC(C)CC3)c3ccccc3C(=O)N2C)cc1 (configuration not stated)	4	1	14	-2	-1	·	·
COc1ccc2ccccc2c1C(O)c1nccn1C (configuration not stated)	-3	-7	-1	7	+	164*	197*
CC(=O)c1c(Cl)nc2cccc3c2c1-c1ccccc1C3=O	·	·	·	·	59*	40*	37
CCc1cc(=O)oc2cc(C)c(CN3CCCC(C)C3)c(O)c12 (configuration not stated)	93*	52*	1	2	47*	25	18
Cc1nn(C)c(Cl)c1NC(=O)OCc1ccccc1	-34	-11	0	13	4	·	·
COc1ccc(NC(=O)/C=C/c2cccc(Br)c2)cn1	·	·	·	·	99*	74*	86*
Cc1ccc(Cn2c(=N)n(CC(O)COc3ccccc3)c3ccccc32)cc1 (configuration not stated)	-6	17	0	2	2	·	·
CCOC(=O)C1CCCN(C(=O)C2c3ccccc3Oc3ccccc32)C1 (configuration not stated)	3	7	-3	5	+	42*	55*
Cc1ccc(Nc2nc(-c3ccccc3)c(CC(=O)O)s2)cc1	-23	12	9	-5	-44	·	·
Cc1[nH][nH]c(=O)c1C(c1ccc(-c2cccc(C(=O)O)c2)o1)c1c(C)[nH][nH]c1=O	-92	13	0	5	17	·	·
Cn1nc([N+](=O)[O-])c(C(C#N)c2ccccn2)c(Cl)c1=O (configuration not stated)	-26	5	-1	-13	60*	23	15
CC(=O)C1C(c2ccc([N+](=O)[O-])cc2)C2C(C)=NN=C2CC1(C)O (configuration not stated)	17	-18	·	4	-6	·	·
